According to PMC5540273 (PLoS ONE, 2017):

System: DYRK2
Settings: concentration: 1 μM, replicates: in singlicate; n = 1
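Further: KINOMEscan kinase panel screen.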

Structure (SMILES) | %Inh [%]
CCn1c(-c2ccoc2)nc2cnccc21 [SB-733887] | 6
O=c1cc(N2CCOCC2)nc2n(Cc3ccc(F)c(Cl)c3)ccn12 [GSK2297099] | 0
Cc1cccc(-c2nc(Nc3ccc4c(cnn4C)c3)c3ccccc3n2)n1 [GW876731] | 11
Cl.NS(=O)(=O)c1cccc(Nc2cc(-c3ccc(F)cc3)n[nH]2)c1 [GW824645] | 24
COc1cc(Nc2nccc(N3CCC(NC(=O)C4COc5ccccc5O4)C3)n2)cc(OC)c1OC (stereo not drawn) [GSK1379761] | 19
COC(=O)c1c(-c2ccccc2)c2cc(Br)ccc2c(=O)n1Cc1ccc(NC(=O)CCC(=O)O)cc1 | 8
CN1C(=O)C(Nc2cc(Cl)c(O)c(Cl)c2)=C(c2ccc(Cl)cc2)C1=O [SB-404321] | 0
CCC(=O)c1c(-c2ccccc2)c2cc(Cl)ccc2c(=O)n1Cc1cc(S(C)(=O)=O)n(CC(N)=O)n1 | 0
Nc1ncnc2c1ncn2-c1ccc(Cl)cc1 [AH2635] | 2
O=C(NCc1cccs1)c1cc(C(=O)c2c(Cl)cccc2Cl)c[nH]1 [GW823670] | 0
CCn1c(-c2nonc2N)nc2ccccc21 [SB-693162/GW549034] | 37
O=C(NCCNc1ccnc(Nc2ccc(F)cc2)n1)Nc1ccc2c(c1)OCO2 [GSK1379882] | 23
COc1ccc(Nc2nccc(N3CCC(NS(=O)(=O)c4ccc(NC(C)=O)cc4)C3)n2)cc1 (stereo not drawn) [GSK1379729] | 3
COc1cc2nccc(Nc3cccc(Oc4ccccc4)c3)c2cc1OC.Cl [GW284543] | 11
O=C(Nc1ccc2c(c1)OCO2)NC1CCN(c2ccnc(NCc3ccc(F)cc3)n2)CC1 [GSK1379859] | 5
Nc1ncnc2c1ncn2-c1cccc(F)c1 [SKF-97560] | 13
COc1ccc(-c2cc3c(C)nc(N)nc3n([C@H]3CC[C@H](O)CC3)c2=O)cn1 | 0
COc1ccc(CNC(=O)NC2CCN(c3ccnc(Nc4ccc(F)cc4)n3)C2)cc1 (stereo not drawn) [GSK1379706] | 0

Structure (SMILES) | %Inh [%]
Nc1ncnc2c1ncn2-c1cccc2ccccc12 [SKF-97184] | 6
COc1cccc(C2=C(N(C)c3ccccc3)C(=O)NC2=O)c1 [SB-334865] | 0
Nc1nc(N)c2nc(-c3ccccc3)[nH]c2n1 [SKF-12778] | 44
COc1cc2ncn(-c3cc(OCc4ccncc4Br)c(C(N)=O)s3)c2cc1OC [GW854278] | 30
Nc1n[nH]c2nnc(-c3ccccc3)c(-c3ccccc3)c12 [GW554060] | 20
Nc1nc(-c2ccccc2F)c(-c2ccnc3ccccc23)s1 [GW560459] | 0
Nc1nccc2scc(-c3ccc4c(c3)CCN4C(=O)Cc3ccccc3)c12 [GSK2576924] | 20
Cc1cccc(-c2cc(-c3c[nH]nc3-c3ccccn3)ccn2)c1 [GW679395] | 0
Cc1ccc(-c2ccc3c(ccc4sc5c(c43)NC[C@@H](C)N=C5N(C)C)n2)cn1 | 0
CCCNC(=O)Nc1ccc(Oc2ncnc3ccn(C)c23)cc1 | 24
CCCC(=O)Nc1n[nH]c2ncc(-c3cccc4ccccc34)cc12 [SB-642057] | 4
CCC(=O)c1c(-c2ccccc2)c2cc(Cl)ccc2c(=O)n1Cc1ccc(C(=O)O)cc1 | 15
COc1cc2ncn(-c3cc(OCCCc4ccccc4)c(C(N)=O)s3)c2cc1OC [GSK205189] | 0
Cc1cc(Nc2nc(-c3cccc(C)n3)nc3ccccc23)ccn1 [GW872411] | 0
COc1ccc(-c2cc3c(C)nc(N)nc3n([C@H]3CC[C@H](OCCO)CC3)c2=O)cn1 | 0
O=C(Nc1n[nH]c2nc(-c3ccccc3)c(Cl)cc12)C1CC1 [SB-734909] | 8
COc1cc2ncn(-c3cc(OCc4ccc(S(C)(=O)=O)cc4)c(C(N)=O)s3)c2cc1OC [GW869979] | 1
CN1C(=O)C(Nc2ccccc2)=C(c2ccccc2)C1=O [SB-300079] | 10

System: EGFR
Settings: concentration: 1 μM, replicates: in singlicate; n = 1

Structure (SMILES) | %Inh [%]
CCn1c(-c2ccoc2)nc2cnccc21 [SB-733887] | 24
O=c1cc(N2CCOCC2)nc2n(Cc3ccc(F)c(Cl)c3)ccn12 [GSK2297099] | 18
Cc1cccc(-c2nc(Nc3ccc4c(cnn4C)c3)c3ccccc3n2)n1 [GW876731] | 0
Cl.NS(=O)(=O)c1cccc(Nc2cc(-c3ccc(F)cc3)n[nH]2)c1 [GW824645] | 0
COc1cc(Nc2nccc(N3CCC(NC(=O)C4COc5ccccc5O4)C3)n2)cc(OC)c1OC (stereo not drawn) [GSK1379761] | 43
COC(=O)c1c(-c2ccccc2)c2cc(Br)ccc2c(=O)n1Cc1ccc(NC(=O)CCC(=O)O)cc1 | 0
CN1C(=O)C(Nc2cc(Cl)c(O)c(Cl)c2)=C(c2ccc(Cl)cc2)C1=O [SB-404321] | 52
CCC(=O)c1c(-c2ccccc2)c2cc(Cl)ccc2c(=O)n1Cc1cc(S(C)(=O)=O)n(CC(N)=O)n1 | 0
Nc1ncnc2c1ncn2-c1ccc(Cl)cc1 [AH2635] | 15
O=C(NCc1cccs1)c1cc(C(=O)c2c(Cl)cccc2Cl)c[nH]1 [GW823670] | 0
CCn1c(-c2nonc2N)nc2ccccc21 [SB-693162/GW549034] | 0
O=C(NCCNc1ccnc(Nc2ccc(F)cc2)n1)Nc1ccc2c(c1)OCO2 [GSK1379882] | 0
COc1ccc(Nc2nccc(N3CCC(NS(=O)(=O)c4ccc(NC(C)=O)cc4)C3)n2)cc1 (stereo not drawn) [GSK1379729] | 36
COc1cc2nccc(Nc3cccc(Oc4ccccc4)c3)c2cc1OC.Cl [GW284543] | 40
O=C(Nc1ccc2c(c1)OCO2)NC1CCN(c2ccnc(NCc3ccc(F)cc3)n2)CC1 [GSK1379859] | 44
Nc1ncnc2c1ncn2-c1cccc(F)c1 [SKF-97560] | 9
COc1ccc(-c2cc3c(C)nc(N)nc3n([C@H]3CC[C@H](O)CC3)c2=O)cn1 | 0
COc1ccc(CNC(=O)NC2CCN(c3ccnc(Nc4ccc(F)cc4)n3)C2)cc1 (stereo not drawn) [GSK1379706] | 20

Structure (SMILES) | %Inh [%]
Nc1ncnc2c1ncn2-c1cccc2ccccc12 [SKF-97184] | 45
COc1cccc(C2=C(N(C)c3ccccc3)C(=O)NC2=O)c1 [SB-334865] | 36
Nc1nc(N)c2nc(-c3ccccc3)[nH]c2n1 [SKF-12778] | 14
COc1cc2ncn(-c3cc(OCc4ccncc4Br)c(C(N)=O)s3)c2cc1OC [GW854278] | 27
Nc1n[nH]c2nnc(-c3ccccc3)c(-c3ccccc3)c12 [GW554060] | 36
Nc1nc(-c2ccccc2F)c(-c2ccnc3ccccc23)s1 [GW560459] | 36
Nc1nccc2scc(-c3ccc4c(c3)CCN4C(=O)Cc3ccccc3)c12 [GSK2576924] | 21
Cc1cccc(-c2cc(-c3c[nH]nc3-c3ccccn3)ccn2)c1 [GW679395] | 31
Cc1ccc(-c2ccc3c(ccc4sc5c(c43)NC[C@@H](C)N=C5N(C)C)n2)cn1 | 23
CCCNC(=O)Nc1ccc(Oc2ncnc3ccn(C)c23)cc1 | 15
CCCC(=O)Nc1n[nH]c2ncc(-c3cccc4ccccc34)cc12 [SB-642057] | 20
CCC(=O)c1c(-c2ccccc2)c2cc(Cl)ccc2c(=O)n1Cc1ccc(C(=O)O)cc1 | 0
COc1cc2ncn(-c3cc(OCCCc4ccccc4)c(C(N)=O)s3)c2cc1OC [GSK205189] | 15
Cc1cc(Nc2nc(-c3cccc(C)n3)nc3ccccc23)ccn1 [GW872411] | 0
COc1ccc(-c2cc3c(C)nc(N)nc3n([C@H]3CC[C@H](OCCO)CC3)c2=O)cn1 | 12
O=C(Nc1n[nH]c2nc(-c3ccccc3)c(Cl)cc12)C1CC1 [SB-734909] | 14
COc1cc2ncn(-c3cc(OCc4ccc(S(C)(=O)=O)cc4)c(C(N)=O)s3)c2cc1OC [GW869979] | 25
CN1C(=O)C(Nc2ccccc2)=C(c2ccccc2)C1=O [SB-300079] | 16
